# Test system: ACVR1
# Conditions: concentration: 1 μM, replicates: in singlicate; n = 1
# 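Also: KINOMEscan kinase panel screen.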
row,SMILES,%Inh [%]
1,Cl.Cl.NCC(NCc1ccc(-c2ccnc3[nH]ccc23)s1)c1ccccc1 (stereo not shown) [GSK1321565],18
2,Cl.NC(=O)c1cccc(Nc2nccc(Nc3ccc(Oc4c(Cl)cccc4Cl)c(Cl)c3)n2)c1 [GW659009],0
3,Cc1ccc(C)c(NC(=O)NC2CCN(c3ccnc(Nc4ccc(F)cc4)n3)C2)c1 (stereo not shown) [GSK1379720],14
4,COC(=O)Nc1nc2cc(Oc3ccc(NC(=O)Nc4cc(C(F)(F)F)ccc4F)cn3)ccc2[nH]1.Cl.Cl [GW681170],0
5,Cn1cc(-c2[nH]c3cc(NC(=O)[C@H](N)C4CCCCC4)cc4c3c2C=NNC4=O)cn1,58
6,CCn1c(-c2nonc2N)nc2c(C#CC(C)(C)O)ncc(OCCCCN)c21.O=C(O)C(F)(F)F.O=C(O)C(F)(F)F [GSK507274],3
7,NCCCC(NC(=O)c1cc(Br)c(-c2ccnc3[nH]ccc23)s1)c1ccccc1.O=C(O)C(F)(F)F.O=C(O)C(F)(F)F (stereo not shown) [GSK1287544],0
8,Cc1ccc(C(=O)Nc2ccc(Nc3ccnc4cc(-c5nccs5)ccc34)cc2O)cc1.Cl [GW494702],18
9,CN(C)S(=O)(=O)c1cc(-c2ccc3nccc(-c4cccc(S(N)(=O)=O)c4)c3c2)cnc1N [GSK1669921],88
10,COc1ccc(Nc2nccc(NCCNC(=O)c3cc4ccccc4s3)n2)cc1 [GSK1379896],0
11,Cc1ccc(F)c(C(=O)Nc2cccc(-c3nn4ccccc4c3-c3ccnc(Nc4cccc(F)c4)n3)c2)c1F [GSK361061],23
12,Nc1n[nH]c2cnc(-c3ccccc3)cc12 [SB-642124],41
13,Cc1cccc(NC(=O)Nc2ccc(Oc3ncnc4ccn(C)c34)cc2)c1,4
14,COc1cc2c(cc1OCCN1CCNCC1)ncc1c3ccc(C#N)cc3[nH]c21,0
15,Fc1ccc(-c2ncn(C3CCNCC3)c2-c2ccnc(Oc3ccc(-c4ccccc4)cc3)n2)cc1 [SB-245391],0
16,CC(=O)Nc1nc2cnc(Nc3cc(NC(=O)c4cccc(C5(C#N)CC5)c4Cl)ccc3C)nc2s1,0
17,O=C(O)C(F)(F)F.O=C(O)C(F)(F)F.O=c1[nH]ccc2nc(N[C@@H]3CCCNC3)nc(Nc3ccc(S(=O)(=O)N4CCOCC4)cc3)c12 [GSK2177277],91.1
18,Oc1cc(Nc2ccnc3cc(I)ccc23)ccc1F [GW552771],97.4
19,COc1cccc(C(=O)Nc2cccc(Oc3ccc4nc(NC(=O)C5CC5)cn4n3)c2)c1,0
20,O=C(Nc1cccc(Oc2ccc3nc(NC(=O)C4CC4)cn3n2)c1)c1ccccc1C(F)(F)F,0
21,Clc1ccc(-c2nn3ncccc3c2-c2ccnc(Nc3ccc4c(c3)OCCO4)n2)cc1 [GW829116],0
22,O=C(Nc1cccc(-c2nn3ccccc3c2-c2ccnc(Nc3cccc(F)c3)n2)c1)c1c(F)ccc(F)c1Cl [GSK357952],1
23,COC(=O)Nc1nc2ccc(Oc3ccc(NC(=O)Nc4cc(C(F)(F)F)ccc4F)cc3)cc2n1C.Cl [GW692089],0
24,O=C(Nc1cccc(-c2nn3ncccc3c2-c2ccnc(Nc3ccccc3)n2)c1)c1c(F)cccc1F [GSK198271],21
25,CN1CCN(CCCNc2nccc(-c3c(-c4ccc(F)cc4)nn4cc(C(F)(F)F)ccc34)n2)CC1 [GW621581],40

# From publication PMC5540273 (PLoS ONE, 2017)
